The values that follow come from PubChem BioAssay AID2501 (Southern Research Specialized Biocontainment Screening …, 2010).

In all, about 2,200 compounds went through this assay and about 1,200 (55%) were called active. No cut-off is given here; in the data, nearly all actives have IC50 up to about 92 µM. The set was probably picked from earlier hits. Some of the results follow.

The term IC50 denotes the midpoint of a concentration-inhibition curve. A word on the inhibition: it is the drop in the measured response relative to a control, in per cent.

This assay in a line: counter assay for TAg ATPase ADP read-out – biochemical, ADP-Hunter, fluorescence, counter-screen (AID 2501).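 For inhibition: 0% = enzyme with vehicle and 100% = reference inhibitor wells; higher means more inhibition.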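 Note: purified T antigen ATPase.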 The settings on record: series mostly up to 100 µM; inhibition: at the top concentration.
With `O=c1[nH]c(=S)[nH]c2[nH]c(=S)[nH]c12`, the IC50 was 52.7 µM (active).

Regarding `O=C1NC(=S)S/C1=C/c1ccc(N2CCOCC2)o1`, the IC50 is 18.9 µM (active).

As for `O=C(Nc1ccc(O)cc1)C1CCCO1` (centres undefined), the 50% inhibitory concentration (IC50) is 5.34 µM (active). Turning to `Cn1c(CCN2CCCCCC2)nc2cc(NC(=O)Nc3ccccc3)ccc21`, the “inhibition” value was -5.15% (inactive). Consider `COc1ccccc1N1CCN(C(=O)C2CCN(S(=O)(=O)c3ccc(C)cc3)CC2)CC1`, for which the “inhibition” value was -16.4% (inactive). On the same count and under the same terms, the result for `CCN(CC)S(=O)(=O)c1ccc(OC)c(NC(=S)Nc2cccc(C)c2)c1` reads -0.28% (inactive); that for `CCCCCCC1CCC(C(=O)N2CCOCC2)CC1` (centres undefined), 14.4% [at 50 µM] (inactive); that for `Cc1ccc(C)c(-n2c3nc(=O)[nH]c(=O)c-3cc3cc([N+](=O)[O-])ccc32)c1`, -8.14% (inactive). Regarding `CCOc1cc(/C=C2/NC(=O)N(CC(=O)OC)C2=O)ccc1O`, the IC50 is 5.19 µM (active). As for `Cc1c(C(=O)Oc2ccc(-c3cnc4ccccc4n3)cc2)cccc1[N+](=O)[O-]`, the “inhibition” value was -11.1% (inactive). As to `COC1=C(Nc2ccc(O)cc2)C(=O)c2ccccc2C1=O`, the IC50 is 5.25 µM (active). The same measure, in the same setting: the result for `c1cncc(CNc2ccc3c(c2)OCO3)c1` reads 7.3 µM (active); that for `COc1cc(SC)ccc1C(=O)N1CCN(c2ccc(O)cc2)CC1`, 5.86 µM (active). For the compound `CC(Cc1ccc(O)c(O)c1)C(C)Cc1ccc(O)c(O)c1` (centres undefined), the half-inhibitory concentration (IC50) was 22.3 µM (active). In the case of `COc1ccc(C2=CC3=C(Br)C(=O)C(C)(OC(=O)c4ccco4)C(=O)C3=CO2)cc1` (centres undefined), the “inhibition” value was 9.67% (inactive). Still for that read-out and setting: the figure for `Cc1oc(-c2cccs2)nc1CN1CCN(C(C)C)C(CCO)C1` (centres undefined) is -11.3% (inactive).

With `Nc1cc(C(=O)O)c(N)c2c1C(=O)c1ccccc1C2=O`, the 50% inhibitory concentration (IC50) was 14.7 µM (active). For the compound `CCOC(=O)C1=C(N)n2c(s/c(=C\c3ccco3)c2=O)=C(C(=O)OCC)C1c1ccco1` (centres undefined), the “inhibition” value is -0.39% (inactive).

For the compound `O=S(=O)(c1ccc(NC(=S)N/N=C/c2ccc(O)c(O)c2)cc1)N1CCOCC1`, the IC50 is 5.94 µM (active). For the compound `Cn1c(SCC(=O)c2ccc(O)c(O)c2)nnc1-c1cccs1`, the IC50 was 15.9 µM (active). Still for that read-out and setting: the figure for `CCOc1ccc(/C=N/n2nnnc2N)cc1O` is 3.62 µM (active). For the compound `Cc1ccc(NC(=O)COc2ccc(/C(N)=N/O)cc2)cc1C`, the IC50 was 29.6 µM (active). With `O=C1/C(=C/C=C/c2ccco2)SC(=S)N1NS(=O)(=O)c1ccccc1`, the “inhibition” value was 22.8% [at 12.5 µM] (inactive). As to `COC(=O)CCC(=O)OC1(C)C(=O)C2=COC(c3ccc(OC)cc3)=CC2=C(Br)C1=O` (centres undefined), the “inhibition” value is -24% (inactive). For `Cc1ccccc1NS(=O)(=O)c1cc(C(=O)NCCC2=CCCCC2)ccc1C`, the “inhibition” value is -5.52% (inactive). Regarding `CCN(CCNC(=O)C1CCCN(Cc2nc(-c3ccc(OC)cc3)oc2C)C1)c1ccccc1` (centres undefined), the “inhibition” value is 21.4% (inactive). Consider `CCOc1cc(CNc2ccc(N3CCN(C(C)=O)CC3)cc2)cc(Br)c1OC`, for which the IC50 is 5.42 µM (active). On the same count and under the same terms, the figure for `Nc1ccc2nc(CCCCCCc3nc4ccc(N)cc4[nH]3)[nH]c2c1` is 2.36 µM (active); for `CCN(CC)c1ccc(NC(=O)CSc2nc3nc(C)cc(C)c3c(=O)[nH]2)cc1` it is 6.75 µM (active). With `O=c1cc(CN2CCN(Cc3ccc(F)cc3)C(CCO)C2)[nH]c2ccccc12` (centres undefined), the “inhibition” value was 5.78% (inactive). On to `COc1ccc(N2CSC3=C(C#N)C(c4cc(OC)ccc4OC)CC(=O)N3C2)c(OC)c1` (centres undefined), for which the IC50 was 9.09 µM (active). The same measure, in the same setting: the figure for `CC(=O)NCCc1c[nH]c2ccc(O)cc12` is 7 µM (active). `CCCCn1nc(NS(=O)(=O)c2cccc3nonc23)c2cc3cccc(C)c3nc21`: the IC50 was 20.5 µM (active). Turning to `COc1ccc(S(=O)(=O)N2CCN(CC(=O)Nc3cccc(OC)c3)CC2)cc1`, the “inhibition” value was 27.5% (inactive).

For the compound `CCOC(=O)CC(=O)CSc1nc(N)c(C#N)c(-c2ccc(Cl)cc2)c1C#N`, the “inhibition” value was -31.3% (inactive). Take `COc1ccc(/C=C2\C(=O)ON=C2c2ccccc2)cc1OC`: the “inhibition” value was 4.03% (inactive). For the compound `COc1ccc(/C=N/NC(=O)c2ccc(Br)cc2)cc1CN1CCOCC1`, the IC50 is 13 µM (active). With `CCOc1ccc(/C=C(\C#N)C(=O)NC2CC2)c(OCC)c1`, the “inhibition” value is 2.06% (inactive).

As to `O=C(CCN1C(=O)/C(=C\C=C\c2ccccc2)SC1=S)Nc1ccc(C(=O)O)cc1`, the “inhibition” value was -19.9% (inactive).

Turning to `O=C(NCc1cccs1)Nc1cc(Cl)ccc1Cl`, the half-inhibitory concentration (IC50) is 91.1 µM (active).

As for `C(=N\Nc1nc2ccccc2[nH]1)/c1cccs1`, the IC50 was 7.86 µM (active). `CC(C)OCCCNC1=C(Cl)C(=O)c2ccccc2C1=O`: the “inhibition” value was -6.77% (inactive). For `CCN(CC)c1ccc(NC(=O)CSc2nnc3nc(C)cc(C)n23)cc1`, the IC50 is 2.92 µM (active). The same measure, in the same setting: the result for `CN1C(=O)/C(=C/c2ccc(-c3ccccc3[N+](=O)[O-])o2)SC1=Nc1ccc(Cl)c(C(=O)O)c1` reads 92.5 µM (active). For `Cn1cccc1/C=N/NC(=O)c1cccc(OC(F)(F)C(F)F)c1`, the “inhibition” value was -48.6% (inactive). On to `COc1cc(/C=N/Nc2nc(N3CCCC3)nc(N3CCCC3)n2)ccc1O`, for which the IC50 is 6.61 µM (active). As to `COc1ccc(NC(=O)c2sc(=S)[nH]c2N)cc1`, the IC50 is 8.22 µM (active).

On to `CN1CCC/C1=C/C=C1\SC(=S)NC1=O`, for which the IC50 was 7.5 µM (active). `COc1c2ccoc2nc2c(OC)c(O)ccc12`: the IC50 is 11.5 µM (active). For the compound `COc1ccc2[nH]c3c(=O)n(CCCCC(=O)NCCN4CCCC4)c(=S)[nH]c3c2c1`, the IC50 was 6.28 µM (active). Turning to `O=C(CN1C(=O)/C(=C/c2ccco2)SC1=S)Nc1ccc(O)c(C(=O)O)c1`, the “inhibition” value is -2% (inactive).

On to `CCOC(=O)CNc1c(-c2ccc(O)cc2)nc2ccc(Cl)cn12`, for which the half-inhibitory concentration (IC50) was 2.95 µM (active). For `CCOc1cc2[nH]c(=O)n(Cc3ccc(C(=O)NCCCN4CCCC4=O)cc3)c(=O)c2cc1OCC`, the “inhibition” value was 5.15% (inactive). In the case of `COc1ccccc1C(C)NS(=O)(=O)c1cccs1` (centres undefined), the “inhibition” value is 1.27% (inactive).

With `O=C(CCN1C(=O)/C(=C/c2ccco2)SC1=S)Nc1ccc(C(=O)O)c(O)c1`, the “inhibition” value was -14.7% (inactive). `N#C/C(=C\c1ccc(O)c(O)c1)C(=O)NCCc1ccccc1`: the IC50 is 5.36 µM (active).

On to `C#CCOCCOCCOCCNc1nc(N2CCN(C(=O)CCCCCCCCCCNC(=O)[C@H]([C@@H](C)CC)n3cc(CCCCN=C(N)N)nn3)CC2)nc(N2CCN(C(=O)CCCCCCCCCCNC(=O)[C@H](CCCCN)n3cc(C[C@@H](C)CC)nn3)CC2)n1`, for which the “inhibition” value was -2.74% (inactive). On the same count and under the same terms, the figure for `Cc1c(/C=N/NC(=O)c2ccc(O)cc2)c2ccccn2c1C(=O)c1ccc(F)cc1` is -8.33% (inactive). On the same count and under the same terms, the result for `O=C(Nc1ccc2nc(-c3ccco3)c(-c3ccco3)nc2c1)NC1CC1` reads -52.1% [at 50 µM] (inactive).

Consider `Clc1ccccc1CSc1nnc(-c2ccco2)c(-c2ccco2)n1`, for which the “inhibition” value was -26.5% (inactive).

For the compound `Cc1nn(C(C)C(=O)O)c2ccccc12` (centres undefined), the “inhibition” value is -38.8% (inactive). Turning to `O=C(CCCCl)NC1=NN(c2ccccc2)C(=O)C1`, the IC50 was 12.6 µM (active). On the same count and under the same terms, the result for `COc1cc(/C=N/NC(=S)NCCN2CCOCC2)ccc1O` reads 2.37 µM (active); that for `O=C(N/N=C/c1ccc(O)cc1O)/C(=C/c1ccccc1)CCO`, 11.2 µM (active).

For the compound `COc1ccccc1/C=C/C=N/NC(=O)c1cc(-c2ccco2)[nH]n1`, the “inhibition” value was -4.87% (inactive). Same read-out and setting: the figure for `Cc1ccc(C2=NOC(=O)/C2=C\c2ccc(C)o2)cc1` is -0.53% [at 50 µM] (inactive). On to `COc1cc(/C=C(\C#N)C(=O)c2ccc(O)c(O)c2)cc(I)c1O`, for which the IC50 was 12.3 µM (active).

As for `COc1ccc(NCCc2ccccn2)cc1`, the IC50 is 2.41 µM (active). For the compound `CCCc1cc(C(N)=O)c(NC(=O)c2ccoc2C)s1`, the “inhibition” value was 15.3% (inactive).
